Compounds with a hit are over-represented: about 3.3% of the library has one in this group of screens.
UHRF1 MBD2 ctr = UHRF1 methyl-DNA binding inhibition. UHRF1 binding to methylated oligo, TR-FRET. inhibition, % at 4.4 µM. hit rate 0.75% among 370,000. AID 687016; in the data active = inhibition above about 21%;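 also: UHRF1 SRA domain binding a hemimethylated CpG hairpin DNA probe; 0% = median of test compound wells and 100% = reference inhibitor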
Target sequence (Q96T88 whole entry, looked up, the tested form may be a part): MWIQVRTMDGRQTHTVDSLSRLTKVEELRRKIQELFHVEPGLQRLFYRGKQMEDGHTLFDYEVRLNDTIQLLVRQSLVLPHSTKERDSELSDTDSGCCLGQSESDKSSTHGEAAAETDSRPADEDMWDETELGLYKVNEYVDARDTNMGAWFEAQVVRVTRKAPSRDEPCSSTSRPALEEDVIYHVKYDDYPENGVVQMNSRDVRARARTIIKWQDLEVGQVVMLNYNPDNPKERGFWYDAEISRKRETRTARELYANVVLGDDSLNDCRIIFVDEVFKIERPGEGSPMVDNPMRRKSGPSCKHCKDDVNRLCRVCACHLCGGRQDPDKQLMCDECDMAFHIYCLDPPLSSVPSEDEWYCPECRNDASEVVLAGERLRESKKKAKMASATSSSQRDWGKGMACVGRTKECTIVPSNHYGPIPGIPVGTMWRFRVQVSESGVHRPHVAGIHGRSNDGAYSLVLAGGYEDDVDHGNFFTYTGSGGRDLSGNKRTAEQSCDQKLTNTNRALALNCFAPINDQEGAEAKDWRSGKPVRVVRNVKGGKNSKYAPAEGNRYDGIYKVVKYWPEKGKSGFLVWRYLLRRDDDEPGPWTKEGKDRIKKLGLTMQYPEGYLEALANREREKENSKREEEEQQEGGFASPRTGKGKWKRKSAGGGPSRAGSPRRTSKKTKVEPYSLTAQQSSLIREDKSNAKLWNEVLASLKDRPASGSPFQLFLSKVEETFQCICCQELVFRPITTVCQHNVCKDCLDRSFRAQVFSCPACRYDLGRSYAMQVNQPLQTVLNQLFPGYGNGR
MBD2 DNA inh = MBD2-methylated oligo binding inhibition; Q9UBB5; TR-FRET, MBD2 binding to methylated oligonucleotide; inhibition, % at 4.4 µM; hit rate 0.31% among 370,000; AID 686964; in the data active = inhibition above about 13%
PfM18AAP inh = PfM18AAP enzyme inhibition; recombinant PfM18AAP, H-Glu-NHMec fluorogenic cleavage; inhibition, % at 7.35 µM; hit rate 1.2% among 290,000; AID 1822;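 active = inhibition above the campaign mean inhibition over all tested compounds plus 3 SD, cut at about 28% in these data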;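 also: 0% = plate median of test compound wells and 100% = 2 mM ZnCl2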
PRMT1 inh = blocks human protein arginine methyltransferase 1 | Q99873 | recombinant PRMT1, activity-based probe fluorescence polarization | inhibition, % at 2.79 µM | hit rate 1.3% among 370,000 | AID 652257;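 active = inhibition above about 21% made by adding two undisclosed values, limit read from the data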
PfGluPho inh = PfG6PD (Plasmodium falciparum) enzyme inhibition. PfGluPho enzyme, NADPH resazurin-diaphorase fluorescence. inhibition, % at 20 µM. hit rate 0.78% among 350,000. AID 504690;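 active = inhibition reaching at least a set limit at 20 µM in the primary screen, cut at about 59% in these data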;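 also: 0% = DMSO wells with substrate and 100% = DMSO wells lacking glucose-6-phosphate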
Active calls of the source: *; . = no result shown.

SMILES	UHRF1 MBD2 ctr	MBD2 DNA inh	PfM18AAP inh	PRMT1 inh	PfGluPho inh
CN(C)[C@@H]1C(=O)C(C(N)=O)=C(O)[C@@]2(O)C(=O)C3=C(O)c4c(O)cccc4[C@@](C)(O)[C@H]3[C@H](O)[C@@H]12	66.5*	35.0*	10.2	61.2*	23.6
COC(=O)[C@@]1(C#N)[C@@H]2C=CC(C(C)=O)=CN2[C@@H](C(N)=O)[C@@H]1c1ccc(F)cc1	24.7*	-3.5	5.9	18.7	-6.0
C=CCn1c(O)c(C(C)=Nc2ccc(N(CC)CC)cc2)c(=O)[nH]c1=O	-3.4	0.8	29.4*	18.6	20.1
C=CCn1c(O)c(C=NCCCOc2ccc(CC)cc2)c(=O)[nH]c1=S	-1.2	-0.9	-4.9	1.2	-4.8
Cc1cc(/C=C2/C(=O)NC(=O)N(Cc3ccco3)C2=O)c(C)n1-c1ccccc1	45.0*	7.3	11.6	18.4	13.8
CC(C)(C)C(=O)NC1CCSC1=O (centres undefined)	2.1	-5.0	-1.7	-6.3	.
Cc1cccc(OCCn2cccc2/C=C2/C(=O)NC(=O)N(Cc3ccco3)C2=O)c1	48.5*	4.4	9.2	10.1	-3.6
Cc1cccc(NC(=O)COC(=O)c2cc(C)n(C3CC3)c2C)c1	0.1	1.7	.	2.7	9.2
CCC1C2CC3C4N(C)c5ccccc5C45CC(C2C5O)N3C1O (centres undefined)	0.0	6.6	.	1.6	.
O=c1[nH]c(=O)n(-c2ccccc2)c(O)c1/C=C1/C(c2ccccc2)=Nc2ccccc21	-3.4	-1.3	7.6	9.1	-11.0
CCc1ccc(N2C(=O)NC(=O)/C(=C/c3cccn3CCOc3ccc(C(C)CC)cc3)C2=O)cc1 (centres undefined)	-1.2	-5.3	2.4	-3.5	-12.4
NC(N)=Nc1ccc2[nH]c3c(c2c1)C[C@@]1(O)[C@H]2Cc4ccc(O)c5c4[C@@]1(CCN2CC1CC1)[C@H]3O5	.	.	.	.	96.6*
COC(=O)C1=C(c2ccc(F)cc2OCc2ccccc2)C[C@@H]2CC[C@H]1N2C(=O)NCCOc1ccccc1	-2.1	-2.0	.	-1.7	17.2
CN=C1CN=C(c2ccc[nH]2)c2cc(Cl)ccc2N1	5.2	3.1	.	10.9	.
COC(=O)C1=C(c2ccc(F)cc2OCc2ccccc2)C[C@@H]2CC[C@H]1N2C(=O)NCCN1CCOCC1	-2.8	2.5	.	-1.8	-11.5
O=C(CCNC(=O)N1C[C@H]2C[C@@H](C1)c1cccc(=O)n1C2)Nc1cccc(Cl)c1	0.4	1.2	0.8	-3.0	19.4
CNC(C(=O)c1ccccc1)C(OC)c1cccc([N+](=O)[O-])c1 (centres undefined)	-3.6	-3.8	-3.4	-2.6	-11.3
CCN(CC)c1ccc(N=Cc2c(O)n(-c3ccccc3)c(=O)[nH]c2=O)cc1	2.6	-3.8	17.7	24.9*	22.2
O=C1NC(=O)N(Cc2ccco2)C(=O)/C1=C\c1cccn1CCOc1ccc(Cl)cc1	54.9*	2.3	5.0	19.5	22.8
C=CCn1c(O)c(C(CC)=Nc2ccc(N(CC)CC)cc2)c(=O)[nH]c1=O	-7.2	0.0	28.8*	1.0	-4.4
Cc1cc(C)cc(N2C(=O)NC(=O)/C(=C\c3cccn3-c3ccccc3)C2=O)c1	5.5	-6.2	5.3	5.0	-4.7
O=P(O)(O)Oc1ccccc1P(=O)(c1ccccc1)c1ccccc1	0.6	-1.2	-0.4	0.0	-0.3
COC1=C(C)C(=O)C2=C(C1=O)C(CO)N1C(C#N)C3CC4C(C1C2N1CCOC41)N3C (centres undefined)	-6.3	-0.9	.	8.0	84.2*
CN(C)c1ccc(/C=C/C=C/c2sc3ccccc3[n+]2C)cc1	-3.5	-23.2	-3.4	-0.4	18.0
O=P(O)(Oc1ccccc1)c1ccccc1	20.9*	8.0	.	-0.6	-8.6
SMILES	UHRF1 MBD2 ctr	MBD2 DNA inh	PfM18AAP inh	PRMT1 inh	PfGluPho inh
N#CC1=C(N)Oc2c(c(=O)oc3ccccc23)C1c1ccc(OC(=O)N2CCOCC2)cc1 (centres undefined)	37.5*	3.8	.	-1.4	-13.4
CN(C)[C@@H]1C(=O)C(C(N)=O)=C(O)[C@@]2(O)C(=O)C3=C(O)c4c(O)ccc(Cl)c4[C@@](C)(O)[C@H]3C[C@@H]12	2.1	-5.0	23.7	24.2*	-1.5
C=CCn1c(O)c(C(C)=Nc2ccc(N(C)C)cc2)c(=O)[nH]c1=O	-2.3	-6.2	30.5*	18.6	9.5
COc1ccccc1N1C(=O)NC(=O)/C(=C/c2ccc([N+](=O)[O-])s2)C1=O	1.4	0.9	6.3	26.7*	72.1*
CC(C)[C@H](NC(=O)N1C[C@H]2C[C@@H](C1)c1cccc(=O)n1C2)C(=O)Nc1ccccc1F	-1.5	3.5	-2.1	4.0	-5.5
Cc1cc(/C=C2\C(=O)NC(=O)N(c3cccc(F)c3)C2=O)c(C)n1-c1cc(C(=O)O)cc(C(=O)O)c1	32.7*	6.3	19.2	14.5	-0.5
O=C1NC(=S)N(c2ccc(F)cc2)C(=O)/C1=C/c1ccccc1O	0.5	2.3	-7.3	1.9	-7.9
O=C(NC1CCCCC1)Oc1cc2oc(=O)sc2cc1Cl	6.0	7.9	31.2*	85.5*	38.9
C=CCn1c(O)c(C(CC)=Nc2ccc(NC(C)=O)cc2)c(=O)[nH]c1=O	-1.9	5.2	13.0	-3.5	-8.6
COC(=O)C(O)(c1c(C)[nH]n(-c2ccccc2)c1=O)C(F)(F)F (centres undefined)	-0.8	-8.4	16.2	4.5	-11.0
CC(C)CC1C(C#N)=C(N)Oc2c1c(=O)oc1ccccc21 (centres undefined)	75.7*	-2.1	-7.5	-2.7	2.4
CCCCN1C(=N)C(CC)(CC)C(=O)NC1=O	-4.7	2.4	-3.3	-2.1	-8.8
O=C(NC(=S)N1C[C@H]2C[C@H](C1)c1cccc(=O)n1C2)c1ccc(Cl)cc1Cl	90.8*	3.7	-8.8	4.5	7.5
O=[N+]([O-])c1cc(S(=O)(=O)c2ccc(O)c([N+](=O)[O-])c2)ccc1O	42.3*	2.7	-6.0	12.9	-7.9
CCCCC12CNCC(C)(CNC1)C2=O	0.0	-0.5	-3.6	4.4	-1.3
O=C1NCN(c2ccccc2)C12CCN(C(c1cc3ccccc3o1)c1nnnn1C1CCCCC1)CC2 (centres undefined)	23.4*	7.7	.	0.1	.
Cc1nn(Cc2ccccc2)c(C)c1C=C1C(=O)NC(=O)NC1=O	11.0	1.5	5.8	18.9	0.8
Cc1ccc(OCCOc2cccc(C=C3C(=O)NC(=O)NC3=O)c2)cc1	-5.0	-8.6	3.0	22.2*	12.8
C[n+]1c(-c2ccccc2)sc2ccccc21	-1.4	0.3	20.9	34.8*	32.0
CC(C)(C)C(O)C(Oc1ccc(Cl)cc1)n1cncn1 (centres undefined)	0.3	1.3	-7.4	-0.5	-6.1
COc1ccc(/C=C2/C(=O)N(Cc3ccco3)C(=O)N(C(C)C)C2=O)cc1	31.7*	0.6	-4.5	5.0	-17.4
COC(=O)c1nc(-c2ccc3c(n2)C(=O)C(N)=C(OC)C3=O)c(N)c(-c2ccc(OC)c(OC)c2O)c1C	-2.0	-6.6	31.8*	5.2	52.9
CC(NCc1ccccc1C(F)(F)F)C(O)c1ccccc1 (centres undefined)	-1.4	-2.1	-21.2	-2.9	12.4
S=P(c1ccccc1)(c1ccccc1)c1cnc2ccccn12	1.9	0.2	.	-1.0	.

Bioassay records as filed in PubChem BioAssay.
